Among the data in PubChem BioAssay (EPA / NIEHS) are outcome and AC50 values, retold here.

Test [1] can be described thus: ATG_NFI_CIS: Attagene CIS-FACTORIAL HepG2 Assay for human Nuclear Factor I (NFI) (AID 2282989). The conditions noted are these: HepG2 cis-regulatory reporter, NFI response element transcription; actives raise or lower the signal. The method, boiled down:
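After transient transfection of HepG2 with cis-promoter reporter constructs and 24 h dosing, RNA is reverse-transcribed, amplified, 6-FAM end-labelled and HpaI-digested before capillary analysis. Bidirectional curve fitting against DMSO.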

Test [2] deals with Myc proto-oncogene protein (Homo sapiens) (UniProt P01106). The test is described as follows: ATG_Myc_CIS: Attagene CIS-FACTORIAL HepG2 Assay for human Myelocytomatosis (Myc) Proto-Oncogene Transcription Factor (AID 2282990). The conditions noted are these: HepG2, Attagene cis-reporter transcription factor activity; actives raise or lower the signal. The method in brief: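 Read-out: fluorescent reporter mRNA fragments resolved by capillary electrophoresis after RT-PCR. Human HepG2 liver cells carried transfected cis-element reporter units and were dosed for 24 h. Gain or loss of signal fitted relative to DMSO baseline.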
Chain of Myc proto-oncogene protein (Homo sapiens) (P01106 whole entry, looked up, the tested form may be a part): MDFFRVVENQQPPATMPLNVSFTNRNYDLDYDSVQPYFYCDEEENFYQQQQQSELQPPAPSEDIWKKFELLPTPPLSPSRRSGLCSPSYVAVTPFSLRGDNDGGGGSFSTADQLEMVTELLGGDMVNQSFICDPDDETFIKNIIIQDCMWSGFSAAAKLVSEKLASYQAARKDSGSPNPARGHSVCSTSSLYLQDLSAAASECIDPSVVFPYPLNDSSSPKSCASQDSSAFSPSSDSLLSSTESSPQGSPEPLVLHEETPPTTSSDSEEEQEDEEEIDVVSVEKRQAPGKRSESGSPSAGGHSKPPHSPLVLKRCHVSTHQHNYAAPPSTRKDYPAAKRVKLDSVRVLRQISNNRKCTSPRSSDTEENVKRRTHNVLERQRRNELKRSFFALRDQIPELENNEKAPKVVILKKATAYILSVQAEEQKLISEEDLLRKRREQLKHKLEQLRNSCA

A short description of test [3]: ATG_NRF2_ARE_CIS: Attagene CIS-FACTORIAL HepG2 Assay for human Nuclear Factor Erythroid 2 Related Factor 2 (NFR2) response to Antioxidant Response Elements (ARE) (AID 2282992). Conditions: HepG2 Attagene ARE/NRF2 reporter, transcription factor activity; actives raise or lower the signal. The method, boiled down:
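Fluorescence intensity of reporter-specific cDNA fragments, separated by capillary electrophoresis, reflects mRNA induction in transfected HepG2 cells at 24 h. Activity is fitted bidirectionally, DMSO serving as baseline.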

Test [4] is described as follows: BSK_3C_TissueFactor: BioMAP Diversity Plus: 3C Assay for Tissue Factor Biomarker Activity (AID 2282997). The conditions noted are these: BioMAP 3C HUVEC, tissue factor biomarker readout; actives raise or lower the signal. The method in brief: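 Tissue factor on primary human umbilical vein endothelium was read by ELISA 24 h after dosing, gain or loss relative to DMSO. Cytotoxicity ran alongside via SRB (0.1%, TCA-fixed, 560 nm).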

A short description of test [5]: BSK_3C_uPAR: BioMAP Diversity Plus: 3C Assay for Urokinase-type plasminogen activator receptor (uPAR) Biomarker Activity (AID 2282998). Conditions: BioMAP 3C HUVEC, uPAR biomarker ELISA; actives raise or lower the signal. The method, boiled down:
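Endothelial primary cells of human umbilical vein origin received test chemical; 24 h later uPAR was assayed by ELISA. Fitting was bidirectional, DMSO as negative control.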
For orientation: ELISA stands for enzyme-linked immunosorbent assay.

Test [6] can be described thus: BSK_3C_VCAM1: BioMAP Diversity Plus: 3C Assay for Vascular cell adhesion molecule 1 (VCAM1) Biomarker Activity (AID 2282999). Conditions: BioMAP 3C HUVEC, VCAM1 ELISA, cytokine-stimulated; actives raise or lower the signal. The method, boiled down:
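HUVEC primary cells, 24 h compound exposure; VCAM-1 by ELISA; gain/loss of signal fitted bidirectionally vs DMSO baseline.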

Test [7] in a line: BSK_4H_Eotaxin3: BioMAP Diversity Plus: 4H Assay for Eotaxin 3 Biomarker Activity (AID 2283000).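 Also: CCL26 protein level quantified by ELISA in parallel with SRB cytotoxicity check.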 The conditions noted are these: primary human endothelial cells (HUVEC); actives raise or lower the signal. The method in brief:
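Human umbilical vein endothelial cells (BSK_4H system) dosed with test chemical; Eotaxin-3 (CCL26) measured by ELISA 24 h after dosing. Bidirectional curve fitting relative to DMSO negative control as baseline.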

Read-out in test [8]: Intercellular Adhesion Molecule 1 (ICAM1), ICAM1 (gene 3383)
Description: BSK_3C_ICAM1: BioMAP Diversity Plus: 3C Assay for Intercellular Adhesion Molecule 1 (ICAM1) Biomarker Activity (AID 2283003). Conditions: primary human endothelial cells (HUVEC); actives raise or lower the signal. The method, boiled down: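 ELISA read-out of ICAM-1; HUVEC (primary human), 3C system, 24 h post-dosing; bidirectional fit vs DMSO baseline.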

Test [9] deals with Retinoic acid receptor alpha (Homo sapiens) (UniProt P10276). The test is described as follows: ATG_RARa_TRANS: Attagene TRANS-FACTORIAL HepG2 Assay for human Retinoic Acid Receptor alpha (RARa) (AID 2283005; active = hit-call score of the fitted dose curve at least 0.9, where 1 is the maximum). The method, boiled down:
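HepG2 transiently transfected with multiplex GAL4-UAS reporter units including a human RARa–GAL4 chimera; 24 h compound exposure. Reporter mRNA quantified by RT-PCR, 6-FAM labeling and capillary electrophoresis; gain of signal versus DMSO.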

Test [10] can be described thus: BSK_3C_Proliferation: Cell Proliferation Assessment in the BioMAP Diversity Plus: 3C Assay (AID 2283006). The conditions noted are these: primary human endothelial cells (HUVEC). The method, boiled down: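 HUVEC, sub-confluent; 48 h chemical exposure; 10% TCA fix, 0.1% SRB stain, A560 total protein. Gain or loss of signal fitted both directions vs DMSO control.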

The target of test [11] is Nuclear receptor subfamily 1 group I member 2 (Homo sapiens) (UniProt O75469). The test is described as follows: ATG_PXR_TRANS: Attagene TRANS-FACTORIAL HepG2 Assay for human Pregnane X Receptor (PXR) (AID 2283008; active = hit-call score of the fitted dose curve at least 0.9, where 1 is the maximum). The method, boiled down:
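Transient HepG2 transfectants carrying multiplexed reporter transcription units; PXR activity read through a Gal4 chimera. 24 h exposure. RT-PCR/CE fluorescence; upward curve fit referenced to DMSO.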

Test [12] deals with human RAR-related Orphan Receptor beta (RORb), RORB (gene 6096) (UniProt Q92753). The test is described as follows: ATG_RORb_TRANS: Attagene TRANS-FACTORIAL HepG2 Assay for human RAR-related Orphan Receptor beta (RORb) (AID 2283010; active = hit-call score of the fitted dose curve at least 0.9, where 1 is the maximum). The method, boiled down:
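HepG2, transient MRTU transfection (GAL4-UAS reporters, exogenous NR-Gal4 chimeras); 24 h compound exposure; total RNA → RT-PCR → 6-FAM primer extension → HpaI digest → CE fluorescence. Positive direction vs DMSO baseline.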

Test [13] can be described thus: ATG_Oct_MLP_CIS: Attagene CIS-FACTORIAL HepG2 Assay for human Octamer-Binding Transcription Factor (Oct) (AID 2282993). The conditions noted are these: HepG2 Attagene cis-factorial Oct reporter, mRNA; actives raise or lower the signal. The method, boiled down:
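Cells of the HepG2 line express promoter-controlled reporter sequences whose mRNA levels, after 24 h treatment, are measured by RT-PCR and capillary electrophoresis. Increases and decreases are scored relative to DMSO.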

The target of test [14] is human Peroxisome Proliferator-activated Receptor delta (PPARd), PPARD (gene 5467) (UniProt Q03181). Description: ATG_PPARd_TRANS: Attagene TRANS-FACTORIAL HepG2 Assay for human Peroxisome Proliferator-activated Receptor delta (PPARd) (AID 2283002; active = hit-call score of the fitted dose curve at least 0.9, where 1 is the maximum). The method in brief: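 Read-out: reporter mRNA induction, quantified by fluorescent RT-PCR products resolved by capillary electrophoresis. Human HepG2 liver cells carried transiently transfected Gal4-UAS reporter constructs with chimeric NR-Gal4 fusions. Cells were dosed for 24 h; DMSO served as baseline.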
Chain of human Peroxisome Proliferator-activated Receptor delta (PPARd), PPARD (gene 5467) (Q03181 whole entry, looked up, the tested form may be a part): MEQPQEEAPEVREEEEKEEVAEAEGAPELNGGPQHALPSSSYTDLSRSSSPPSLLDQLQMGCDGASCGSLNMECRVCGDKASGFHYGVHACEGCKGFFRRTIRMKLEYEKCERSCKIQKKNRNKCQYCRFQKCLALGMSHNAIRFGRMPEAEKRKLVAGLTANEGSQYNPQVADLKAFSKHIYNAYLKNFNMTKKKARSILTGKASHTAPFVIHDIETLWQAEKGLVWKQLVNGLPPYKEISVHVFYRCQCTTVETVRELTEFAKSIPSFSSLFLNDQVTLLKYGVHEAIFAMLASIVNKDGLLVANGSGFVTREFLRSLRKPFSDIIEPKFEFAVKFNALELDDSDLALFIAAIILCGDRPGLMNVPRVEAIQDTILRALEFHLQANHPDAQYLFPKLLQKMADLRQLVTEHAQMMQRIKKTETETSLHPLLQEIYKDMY

The target in test [15] is Peroxisome proliferator-activated receptor gamma (Homo sapiens) (UniProt P37231). Description: ATG_PPARg_TRANS: Attagene TRANS-FACTORIAL HepG2 Assay for human Peroxisome Proliferator-activated Receptor-gamma (PPARg) (AID 2283007; active = hit-call score of the fitted dose curve at least 0.9, where 1 is the maximum). The method in brief:
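HepG2 cells transiently transfected with multiplexed GAL4-UAS reporter units and exogenous chimeric NR-Gal4 proteins; reporter mRNA quantified after 24 h compound exposure by RT-PCR, fluorescent labelling, HpaI digestion and capillary electrophoresis; gain-of-signal fitted versus DMSO baseline.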

For test [16], the target named is human Retinoic Acid Receptor gamma (RARg), RARG (gene 5916) (UniProt P13631). The test is described as follows: ATG_RARg_TRANS: Attagene TRANS-FACTORIAL HepG2 Assay for human Retinoic Acid Receptor gamma (RARg) (AID 2283009; active = hit-call score of the fitted dose curve at least 0.9, where 1 is the maximum). The method in brief:
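Readout: reporter transcript levels via RT-PCR, 6-FAM primer-extension labelling, HpaI digestion and capillary electrophoresis. Cells: HepG2 carrying transfected RARg-GAL4 chimera plus UAS reporter set. Dosing 24 h; DMSO negative control.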

Test [17] deals with human Peroxisome Proliferator-activated Receptor alpha (PPARa), PPARA (gene 5465) (UniProt Q07869). Description: ATG_PPARa_TRANS: Attagene TRANS-FACTORIAL HepG2 Assay for human Peroxisome Proliferator-activated Receptor alpha (PPARa) (AID 2283001; active = hit-call score of the fitted dose curve at least 0.9, where 1 is the maximum). The method in brief:
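Transient HepG2 transfection, GAL4-UAS reporters, NR-Gal4 chimeras; 24 h compound exposure. Readout: reporter transcripts by RT-PCR, 6-FAM primer extension, HpaI digest, capillary electrophoresis. Positive direction vs DMSO baseline.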

Test [18] deals with human Retinoic Acid Receptor beta (RARb), RARB (gene 5915) (UniProt P10826). The test is described as follows: ATG_RARb_TRANS: Attagene TRANS-FACTORIAL HepG2 Assay for human Retinoic Acid Receptor beta (AID 2283004; active = hit-call score of the fitted dose curve at least 0.9, where 1 is the maximum). The method, boiled down: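 Induction of reporter mRNA from a chimeric RARb-Gal4 construct was measured by RT-PCR, FAM labelling, HpaI digestion and capillary electrophoresis. Measurements followed 24 h compound treatment of transiently transfected human HepG2 liver cells, with DMSO as baseline.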
Chain of human Retinoic Acid Receptor beta (RARb), RARB (gene 5915) (P10826 whole entry, looked up, the tested form may be a part): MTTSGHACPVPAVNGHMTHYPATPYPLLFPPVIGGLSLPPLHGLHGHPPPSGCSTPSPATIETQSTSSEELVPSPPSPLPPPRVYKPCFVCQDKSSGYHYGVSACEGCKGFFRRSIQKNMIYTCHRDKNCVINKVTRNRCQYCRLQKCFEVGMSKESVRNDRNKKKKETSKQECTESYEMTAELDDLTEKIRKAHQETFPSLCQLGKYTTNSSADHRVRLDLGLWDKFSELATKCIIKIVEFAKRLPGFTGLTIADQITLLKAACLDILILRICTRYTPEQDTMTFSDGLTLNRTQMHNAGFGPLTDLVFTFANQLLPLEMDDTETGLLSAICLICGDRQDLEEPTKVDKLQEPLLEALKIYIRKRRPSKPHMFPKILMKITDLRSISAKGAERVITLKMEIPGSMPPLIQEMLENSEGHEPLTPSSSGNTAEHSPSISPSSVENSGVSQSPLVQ

In test [19] the target is Cellular tumor antigen p53 (Homo sapiens) (UniProt P04637). Description: ATG_p53_CIS: Attagene CIS-FACTORIAL HepG2 Assay for human p53 Transcription Factor (AID 2282994). The conditions noted are these: HepG2 p53 cis-element reporter, Attagene mRNA; actives raise or lower the signal. The method, boiled down: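 Transiently transfected HepG2 (multiple cis reporter transcription units); exposure 24 h; reporter RNA via RT-PCR, 6-FAM extension, 2 h HpaI digest at 37 C, CE detection; DMSO baseline.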
Chain of Cellular tumor antigen p53 (Homo sapiens) (P04637 whole entry, looked up): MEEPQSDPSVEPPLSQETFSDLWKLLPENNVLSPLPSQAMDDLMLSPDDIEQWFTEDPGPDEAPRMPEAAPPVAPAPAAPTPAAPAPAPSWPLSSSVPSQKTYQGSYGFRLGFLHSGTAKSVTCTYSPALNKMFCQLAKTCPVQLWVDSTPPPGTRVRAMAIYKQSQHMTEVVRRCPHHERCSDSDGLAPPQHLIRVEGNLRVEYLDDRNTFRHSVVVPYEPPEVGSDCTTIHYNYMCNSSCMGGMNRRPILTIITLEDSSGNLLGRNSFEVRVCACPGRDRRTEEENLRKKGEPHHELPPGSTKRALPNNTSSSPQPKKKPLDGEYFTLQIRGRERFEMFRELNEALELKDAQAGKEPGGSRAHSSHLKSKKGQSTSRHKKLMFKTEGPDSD

Molecules are shown by their SMILES. Results filed as inconclusive are left out. Active and inactive are the calls of the source. The calls were made as follows, unless noted: active = hit-call score of the fitted dose curve at least 0.9, where 1 is the maximum; inactive = score below 0.9.

Chain of Nuclear receptor subfamily 1 group I member 2 (Homo sapiens) (O75469 whole entry, looked up, the tested form may be a part): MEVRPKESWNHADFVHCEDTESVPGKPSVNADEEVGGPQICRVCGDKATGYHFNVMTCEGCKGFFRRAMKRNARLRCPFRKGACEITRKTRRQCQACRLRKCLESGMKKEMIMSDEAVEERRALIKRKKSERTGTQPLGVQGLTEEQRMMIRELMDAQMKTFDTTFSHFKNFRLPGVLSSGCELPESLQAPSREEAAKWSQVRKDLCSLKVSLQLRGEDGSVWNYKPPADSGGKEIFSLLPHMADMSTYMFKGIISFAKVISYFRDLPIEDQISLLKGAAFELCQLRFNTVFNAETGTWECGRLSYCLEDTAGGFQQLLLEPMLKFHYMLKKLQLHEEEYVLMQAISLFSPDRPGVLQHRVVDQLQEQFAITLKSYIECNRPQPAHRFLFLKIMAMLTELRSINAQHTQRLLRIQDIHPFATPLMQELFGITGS
Chain of human Peroxisome Proliferator-activated Receptor alpha (PPARa), PPARA (gene 5465) (Q07869 whole entry, looked up, the tested form may be a part): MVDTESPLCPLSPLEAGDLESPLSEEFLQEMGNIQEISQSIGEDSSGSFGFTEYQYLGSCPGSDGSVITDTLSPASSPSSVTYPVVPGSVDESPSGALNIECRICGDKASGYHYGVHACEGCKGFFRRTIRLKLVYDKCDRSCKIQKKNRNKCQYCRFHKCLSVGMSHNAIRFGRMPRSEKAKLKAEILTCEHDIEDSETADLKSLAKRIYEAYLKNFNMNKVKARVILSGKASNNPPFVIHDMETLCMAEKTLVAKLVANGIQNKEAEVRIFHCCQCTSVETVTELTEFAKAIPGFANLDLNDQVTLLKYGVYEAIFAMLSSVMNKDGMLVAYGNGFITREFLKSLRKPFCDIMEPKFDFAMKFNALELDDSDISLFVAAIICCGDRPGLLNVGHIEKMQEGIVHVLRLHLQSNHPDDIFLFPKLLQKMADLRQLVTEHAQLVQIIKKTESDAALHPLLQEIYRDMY
Chain of Retinoic acid receptor alpha (Homo sapiens) (P10276 whole entry, looked up, the tested form may be a part): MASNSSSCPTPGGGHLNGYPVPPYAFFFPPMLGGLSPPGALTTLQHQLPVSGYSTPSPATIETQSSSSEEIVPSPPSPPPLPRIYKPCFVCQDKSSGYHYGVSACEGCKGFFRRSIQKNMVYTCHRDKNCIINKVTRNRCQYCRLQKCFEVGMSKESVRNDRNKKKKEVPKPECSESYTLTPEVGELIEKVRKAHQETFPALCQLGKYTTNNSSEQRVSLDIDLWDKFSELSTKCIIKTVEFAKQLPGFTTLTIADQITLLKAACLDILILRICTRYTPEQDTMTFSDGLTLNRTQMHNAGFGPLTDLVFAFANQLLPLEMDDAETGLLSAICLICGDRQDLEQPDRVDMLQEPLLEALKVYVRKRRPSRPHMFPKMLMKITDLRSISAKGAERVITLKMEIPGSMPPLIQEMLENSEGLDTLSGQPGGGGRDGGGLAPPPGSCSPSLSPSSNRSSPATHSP
Chain of Peroxisome proliferator-activated receptor gamma (Homo sapiens) (P37231 whole entry, looked up, the tested form may be a part): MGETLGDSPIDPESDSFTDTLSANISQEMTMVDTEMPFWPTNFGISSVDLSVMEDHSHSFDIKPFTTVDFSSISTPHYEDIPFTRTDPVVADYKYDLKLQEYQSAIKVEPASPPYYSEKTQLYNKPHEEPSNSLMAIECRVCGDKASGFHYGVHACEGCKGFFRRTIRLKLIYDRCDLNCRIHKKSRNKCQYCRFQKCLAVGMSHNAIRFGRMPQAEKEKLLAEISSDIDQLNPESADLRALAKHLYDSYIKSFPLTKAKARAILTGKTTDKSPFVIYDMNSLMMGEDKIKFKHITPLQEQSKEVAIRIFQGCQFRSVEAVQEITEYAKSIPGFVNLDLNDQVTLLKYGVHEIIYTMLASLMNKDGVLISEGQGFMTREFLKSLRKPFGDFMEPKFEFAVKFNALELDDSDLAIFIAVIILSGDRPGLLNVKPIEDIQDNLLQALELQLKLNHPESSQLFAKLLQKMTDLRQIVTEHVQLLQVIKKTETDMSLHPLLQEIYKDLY
Chain of human Retinoic Acid Receptor gamma (RARg), RARG (gene 5916) (P13631 whole entry, looked up, the tested form may be a part): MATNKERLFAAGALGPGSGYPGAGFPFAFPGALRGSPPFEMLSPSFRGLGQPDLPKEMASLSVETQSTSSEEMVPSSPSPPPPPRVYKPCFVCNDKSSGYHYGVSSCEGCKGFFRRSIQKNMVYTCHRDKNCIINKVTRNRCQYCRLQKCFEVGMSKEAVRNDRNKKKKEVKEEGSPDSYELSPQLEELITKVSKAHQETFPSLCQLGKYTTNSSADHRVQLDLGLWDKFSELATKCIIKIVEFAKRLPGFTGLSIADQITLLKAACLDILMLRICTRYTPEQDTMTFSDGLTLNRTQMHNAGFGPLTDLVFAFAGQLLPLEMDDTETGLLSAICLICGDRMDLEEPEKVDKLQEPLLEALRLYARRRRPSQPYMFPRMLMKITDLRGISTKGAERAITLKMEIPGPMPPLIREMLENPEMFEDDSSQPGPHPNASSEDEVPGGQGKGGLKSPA
Chain of human RAR-related Orphan Receptor beta (RORb), RORB (gene 6096) (Q92753 whole entry, looked up, the tested form may be a part): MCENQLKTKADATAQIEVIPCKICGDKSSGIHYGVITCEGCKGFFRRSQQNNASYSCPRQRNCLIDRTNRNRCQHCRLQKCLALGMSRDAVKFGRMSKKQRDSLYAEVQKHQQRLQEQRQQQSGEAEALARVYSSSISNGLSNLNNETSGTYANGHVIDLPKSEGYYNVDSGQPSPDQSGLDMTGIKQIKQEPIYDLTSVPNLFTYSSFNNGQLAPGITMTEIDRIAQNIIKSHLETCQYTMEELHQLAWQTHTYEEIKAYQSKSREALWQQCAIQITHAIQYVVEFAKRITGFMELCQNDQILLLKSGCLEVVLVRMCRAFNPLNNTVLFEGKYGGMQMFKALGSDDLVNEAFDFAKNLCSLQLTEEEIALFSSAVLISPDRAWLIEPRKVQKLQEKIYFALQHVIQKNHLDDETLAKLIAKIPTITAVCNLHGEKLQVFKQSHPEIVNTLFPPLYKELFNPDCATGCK

Consider `CC1OC1C1CCC2(C)OC2C1` (centres undefined), for which the call in test [1], in test [2], in test [4], in [5], in test [6] and in [7] was inactive. For the same molecule, the result in test [8], in [9], in test [10] and in [12] was inactive. Further, the AC50 – broadly, the concentration at which the activity in the assay is half-maximal – in test [3] is 100 µM (active); in test [11] it was 23.4 µM (active).

For the molecule `Nc1ccc(Oc2ccc(N)c(N)c2)cc1`, the result in [1], in [2], in [13], in test [14], in test [11] and in test [16] was inactive. Also, the results for the AC50 in [3] and in [15] were 30.6 µM (active) and 60.1 µM (active), respectively.

In the case of `C[Si](C)(C)O[Si](O)(O)O`, the call in test [1], in test [2], in [17], in test [14], in test [18] and in test [11] was inactive. Further, the outcome in test [16] was inactive.

As for `CCCCCCCCCCCCCCCC[n+]1ccccc1`, the molecule was classed as inactive in test [1], in test [3], in test [17], in test [14], in test [18] and in [9]. For the same molecule, the molecule was called inactive in test [15], in test [11] and in [16]. Besides, the concentration at half-maximal activity (AC50) in test [2] is 20 µM (active); in [19], 20.4 µM (active).

`O=C(O)c1cc2ccccc2nc1C(=O)O`: the molecule was classed as inactive in test [1], in [2], in test [13], in test [19], in test [17] and in test [15]. Besides, the call in [11] was inactive.

On to `Nc1nc2ccccc2[nH]1`, for which the molecule was called inactive in test [1], in test [2], in test [13], in [19], in test [17] and in test [18]. Further, the molecule was called inactive in test [15] and in test [11].

For the molecule `O=C(c1ccccc1)c1ccc(O)c(O)c1O`, the molecule was called inactive in test [1], in [2], in [19], in test [17], in test [14] and in test [9]. In addition, in test [12], the result was inactive. Also, the results for the AC50 in test [3] and in test [11] were 61.6 µM (active) and 24 µM (active), respectively.

Take `O=S1(=O)OC(c2ccc(O)cc2)(c2ccc(O)cc2)c2ccccc21`: the result in [1], in test [2], in test [3], in test [13], in test [14] and in test [15] was inactive. The call in test [11] was inactive.
